Measured values from PubChem BioAssay (EPA / NIEHS).
Activity calls are given as the source filed them. How the source made its calls: active means hit-call score of the fitted dose curve at least 0.9, where 1 is the maximum; inactive means score below 0.9.

Experiment: CCTE_Shafer_MEA_acute_firing_rate_mean: CCTE's Neural Acute Assay for Mean Firing Rate, Shafer Lab (AID 2284009)
Procedure: CCTE_Shafer_MEA_acute assay is conducted using Axion Biosystems 48 well microelectrode array (MEA) plates and Maestro recording system. Each well of the MEA plate contains a grid of 16 microelectrodes embedded in the culture surface. Electrically active cells, such as neurons, can be cultured over the electrodes, and electrical activity in these cells can be recorded extracellularly. The spontaneous firing of neurons is captured from each electrode on a microsecond timescale providing both temporally and spatially precise data. […] The CCTE_Shafer_MEA_acute assay uses primary cultures of rat cortical neurons. As these cultures mature over time, neural networks develop functional activity and form cohesive networks in which electrical activity can be highly coordinated. Baseline 40-minute recordings are made on days post-plating 13 or 15, followed by a secondary 40-minute recording after chemical exposure.CCTE_Shafer_MEA_acute_firing_rate_mean is a component of the CCTE_Shafer_MEA_acute assay. It measures the frequency number of spikes (action potential firings) as the total number of spikes divided by the length of the recording in a microelectrode array (MEA) using Axion Biosystems Maestro 768 channel amplifier with the AxIS adaptive spike detector. The firing rate is divided by the number of electrodes to report a well-mean value. The recordings before and after chemical treatment are used to calculate a percent change in the mean firing rate in each well.Data from the assay component CCTE_Shafer_MEA_acute_firing_rate_mean was analyzed into 1 assay endpoint. This assay endpoint, CCTE_Shafer_MEA_acute_firing_rate_mean, was analyzed in the negative analysis fitting direction relative to DMSO as the negative control and baseline of activity. Using a type of functional reporter, gain or loss-of-signal activity can be used to understand electrical activity.
Spontaneous activity in the cortical cultures was recorded using an Axion Biosystems Maestro 768 channel amplifier and Axion Integrated Studios (AxIS) v1.8 (or later) software. The amplifier recorded from all channels simultaneously (gain = 1200 x; sampling rate = 12.5 kHz/channel): raw signals were filtered with a Butterworth band-pass filter (300-5000 Hz), which filters out slower local field potentials leaving only fast potentials, i.e., "spikes", arising from extracellular currents associated with action potentials (Pine 2006; Wheeler and Nam 2011). On-line spike detection of filtered signals was conducted with the AxIS adaptive spike detector, using a threshold of 8x the root mean squared (rms) noise on each channel. Any electrodes with rms noise levels greater than 5 uV were grounded (e.g., no data were recorded). Once grounded, an electrode was grounded for the duration of the experiment. All recordings were conducted at 37 C. Wells were deemed usable if on the day of the exposure >/= 10 electrodes were active (defined as >/= 5 spikes/min). On DIV 13 or 15, a minimum of three wells from one cortical culture preparation were treated with each compound (0.03-40 uM). Prior to recording baseline activity, each mwMEA plate was placed in the Maestro at 37 C and allowed to sit for 20 min while firing rates stabilized. Baseline activity (40 min) was recorded before the addition of each compound. An additional 40 min of spontaneous activity was recorded in the presence of each compound. Changes in network parameters relative to baseline were assessed following compound treatment.

| SMILES | AC50 | outcome |
| --- | --- | --- |
| Cc1cc(Cc2ccc(N)c(C)c2)ccc1N | 14.9 µM (active) |  |
| COC(=O)[C@H]1[C@H]2C[C@@H]3c4[nH]c5cc(OC)ccc5c4CCN3C[C@H]2C[C@@H](OC(=O)c2cc(OC)c(OC)c(OC)c2)[C@@H]1OC | 1.04 µM (active) |  |
| Nc1nc(=S)c2[nH]cnc2[nH]1 |  | inactive |
| Cc1c(C)c2c(c(C)c1O)CCC(C)(COc1ccc(CC3SC(=O)NC3=O)cc1)O2 (stereo not drawn) | 3.97 µM (active) |  |
| Cc1cc(SC2=C(O)C[C@@](CCc3ccc(N)cc3)(C(C)C)OC2=O)c(C(C)(C)C)cc1CO |  | inactive |
| CC1=C(C)S(=O)(=O)CCS1(=O)=O |  | inactive |
| Cc1ccc(C(C)(C)C)c(O)c1 |  | inactive |
| CCN(CC)CCOc1ccc(C(=C(Cl)c2ccccc2)c2ccccc2)cc1 | 2.62 µM (active) |  |
| CN(C)C(=O)NC1(c2ccccc2)CCN(CCC[C@]2(c3ccc(Cl)c(Cl)c3)CCCN(C(=O)c3ccccc3)C2)CC1 |  | inactive |
| CC(C)NCC(O)c1ccc(O)c(O)c1 (stereo not drawn) |  | inactive |
| O=C(O)CN(CC(=O)O)CC(=O)O |  | inactive |
| CC(C)COC(=O)CCCCC(=O)OCC(C)C |  | inactive |
| C/C=C/c1ccc(OC)cc1 |  | inactive |
| CCCC(=O)O |  | inactive |
| CC(N)=O |  | inactive |
| CN(C)CCCN1c2ccccc2Sc2ccc(Cl)cc21 |  | inactive |
| c1ccc2occc2c1 |  | inactive |
| CCCCC(CC)COP(=O)(OCC(CC)CCCC)OCC(CC)CCCC (stereo not drawn) |  | inactive |
| Oc1ccc(O)cc1 |  | inactive |
| OCC(CO)n1cnc(-c2ccc(F)cc2)c1-c1ccnc(Oc2ccccc2)n1 |  | inactive |
| O=C1OC(c2ccc(O)cc2)(c2ccc(O)cc2)c2ccccc21 |  | inactive |
| CN(C)C(=O)NC1(c2ccccc2)CCN(CC[C@@]2(c3ccc(F)c(F)c3)CN(C(=O)c3ccccc3)CCO2)CC1 | 4.14 µM (active) |  |
| O=C(N[C@@H](c1ccccc1)[C@@H]1CCCCN1)c1cccc(C(F)(F)F)c1Cl | 4.39 µM (active) |  |
| COc1ccc(OC(F)(F)F)cc1CN[C@H]1CCCN[C@H]1c1ccccc1 | 1.73 µM (active) |  |
| CSc1ccc(Oc2ccc(S(N)(=O)=O)cc2CN(C)C)cc1C |  | inactive |
| CCc1cc(C2=C(C(=O)O)N(c3ccccc3C(F)(F)F)S(=O)(=O)c3ccccc32)cc2c1OCO2 |  | inactive |
| NC(=Nc1ccccc1)Nc1ccccc1 | 2.03 µM (active) |  |
| Cc1ccc(-c2cc(C(F)(F)F)nn2-c2ccc(S(N)(=O)=O)cc2)cc1 | 6.27 µM (active) |  |
